Test [1] can be described thus: small molecules captured by biotinylated probe aFSTL3 – biochemical, small-molecule microarray, fluorescence 635/667, stem cell growth factor project, primary screen (AID 1064).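 Note: measures binding of the biotinylated anti-FSTL3 antibody to printed compounds.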 As to conditions: higher = more signal.
A short description of test [2]: binders from COS7 lysate, DM2A8 probe, primary screen, torsin A project, cell lysate, small-molecule microarray, fluorescence 635/667 (AID 1065). The settings on record: higher = more signal, COS7 lysate expressing mutant human TOR1A.
Test [3] can be described thus: small molecules captured by biotinylated probe aFGF2 – biochemical, small-molecule microarray, fluorescence 635/667, stem cell growth factor project, primary screen (AID 1067).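 Note: measures binding of biotinylated aFGF2 protein to printed compounds on slides; z-score merges feature fluorescence and signal-to-noise across triplicate slides.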 As to conditions: higher = more signal.
The nature of test [4]: small molecules captured by biotinylated probe aFGF10 – biochemical, small-molecule microarray, fluorescence 635/667, stem cell growth factor project, primary screen (AID 1071).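 Note: score merges 667 nm spot intensity and signal to noise from triplicate slides.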 The settings on record: higher = more signal.
In test [5] the target is Neurogenic locus notch homolog protein 2 (Homo sapiens) (UniProt Q04721). The experiment in a line: small molecules binding Notch2 protein – biochemical, small-molecule microarray, 635 nm fluorescence, stem cell growth factors, primary screen (AID 1073). As to conditions: higher = more signal.
Test [6] has as its target Pro-neuregulin-1, membrane-bound isoform (Homo sapiens) (UniProt Q02297). As to the kind of experiment: small molecules binding neuregulin-1 protein – biochemical, small-molecule microarray, fluorescence 635/667, psychiatric disease protein project, primary screen (AID 1075).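 Note: score combines 667 nm spot fluorescence with signal to noise.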 The settings on record: NRG1 binding, 635 nm fluorescence, higher = more signal.
For test [7], the system named is Neuregulin-1 EGF-like domain. As to the kind of experiment: small molecules binding NRG1 EGF domain – biochemical, small-molecule microarray, 635 nm fluorescence, primary screen (AID 1081).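 Note: binding of the protein to compounds printed on small-molecule microarray slides.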 The settings on record: higher = more signal.
Test [8] is described as follows: FRG1 expression reporter modulators in myotubes – cell-based, C2C12 myotubes, firefly/Renilla luciferase, luminescence, FRG1 inhibition for FSHD, primary screen (AID 1084). As to conditions: FRG1 promoter luciferase, higher = more signal, called active from +8 up or from −8 down.
Test [9] can be described thus: small molecules captured by biotinylated probe aFST – biochemical, small-molecule microarray, fluorescence 635/667, stem cell growth factor project, primary screen (AID 1086).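 Note: score merges 667 nm fluorescence with signal-to-noise of each printed compound spot.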 As to conditions: higher = more signal.
Test [10] can be described thus: binders of probe aHhip on microarray, primary screen, stem cell growth factor project, biochemical, small-molecule microarray, fluorescence 635/667 (AID 1087).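 Note: score merges spot fluorescence at 667nm with spot signal to noise ratio.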 As to conditions: higher = more signal.
The subject of test [11] is PRMT1 (protein arginine N-methyltransferase 1). As to the kind of experiment: small molecules binding arginine methyltransferase PRMT1 – biochemical, small-molecule microarray, 635 nm fluorescence, primary screen (AID 1088).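 Note: binding of Prmt1 protein to compounds spotted on small-molecule microarray slides.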 As to conditions: higher = more signal.
A short description of test [12]: growth effects on S. cerevisiae YJM789 – YJM789 clinical isolate, OD600, 24 h, basal, primary screen (AID 1089).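 Note: growth of clinical yeast isolate S. cerevisiae YJM 789 seeded 1000 cells per well; test concentration not given here.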 As to conditions: higher = more signal, called active from +8 up or from −8 down.
Test [13] is described as follows: S. pombe growth modifiers, basal conditions – strain 972, OD600, 24 h, no modulator, primary screen (AID 1090).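 Note: basal condition with compound alone and no growth modifier present; test concentration not given here.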 The settings on record: S. pombe 972 growth, higher = more signal, called active from +8 up or from −8 down.
Test [14] can be described thus: budding yeast growth modifiers under rapamycin – strain BY4716, OD600, 96 h, primary screen (AID 1091). Note: test concentration not given here. As to conditions: S. cerevisiae BY4716 + rapamycin, higher = more signal, called active from +8 up or from −8 down.
The target of test [15] is Torsin-1A-interacting protein 2 (Homo sapiens) (UniProt Q8NFQ8). The experiment in a line: small molecules binding lysate-expressed LULL1 – cell lysate, human LULL1 lysate, 635/667 nm fluorescence, primary screen (AID 1092).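 Note: probe is lysate of COS7 cells overexpressing human LULL1; score merges per-feature 667 nm fluorescence with signal-to-noise.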 The settings on record: small-molecule microarray, hLULL1 lysate binding, 635 nm fluorescence; higher = more signal.
Test [16] can be described thus: optical density change of DRC41 E. coli – strain DRC41, OD650, 24 h, E. coli filamentation project, primary screen (AID 1093).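 Note: MC1000 strain lacking acrAB efflux and sulA so SOS filamentation is blocked; test concentration not given here.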 As to conditions: E. coli DRC41 growth, higher = more signal, called active from +8 up or from −8 down.
Test [17] is described as follows: probe aLefty2 binding to arrayed compounds – biochemical, biotinylated probe, 635/667 nm fluorescence, primary screen (AID 1094).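 Note: score merges spot fluorescence near 667 nm with spot signal-to-noise ratio.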 The settings on record: small-molecule microarray, higher = more signal.
In test [18] the test system is Noggin (protein binding on small-molecule microarray). The experiment in a line: small molecules binding Noggin protein – biochemical, 635/667 nm fluorescence, primary screen (AID 1095).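 Note: score merges 667 nm feature fluorescence with signal to noise over triplicate slides.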 The settings on record: 635 nm fluorescence, higher = more signal.
For test [19], the target named is Neurogenic locus notch homolog protein 3 (Homo sapiens) (UniProt Q9UM47). As to the kind of experiment: small molecules binding NOTCH3 protein – biochemical, 635/667 nm fluorescence, primary screen (AID 1096). The settings on record: small-molecule microarray, 635 nm fluorescence, higher = more signal.
The nature of test [20]: probe aEGFR binding to arrayed compounds – biochemical, biotinylated probe, 635/667 nm fluorescence, primary screen (AID 1097).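 Note: probe is a biotinylated anti-EGFR antibody binding compounds printed on slides; score combines fluorescence near 667 nm and signal to noise of each spot.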 As to conditions: small-molecule microarray, higher = more signal.

Here are results for five molecules from PubChem BioAssay.

Active and inactive are the calls of the source.

Neurogenic locus notch homolog protein 2 (Homo sapiens), sequence (Q04721 whole entry, looked up, canonical isoform): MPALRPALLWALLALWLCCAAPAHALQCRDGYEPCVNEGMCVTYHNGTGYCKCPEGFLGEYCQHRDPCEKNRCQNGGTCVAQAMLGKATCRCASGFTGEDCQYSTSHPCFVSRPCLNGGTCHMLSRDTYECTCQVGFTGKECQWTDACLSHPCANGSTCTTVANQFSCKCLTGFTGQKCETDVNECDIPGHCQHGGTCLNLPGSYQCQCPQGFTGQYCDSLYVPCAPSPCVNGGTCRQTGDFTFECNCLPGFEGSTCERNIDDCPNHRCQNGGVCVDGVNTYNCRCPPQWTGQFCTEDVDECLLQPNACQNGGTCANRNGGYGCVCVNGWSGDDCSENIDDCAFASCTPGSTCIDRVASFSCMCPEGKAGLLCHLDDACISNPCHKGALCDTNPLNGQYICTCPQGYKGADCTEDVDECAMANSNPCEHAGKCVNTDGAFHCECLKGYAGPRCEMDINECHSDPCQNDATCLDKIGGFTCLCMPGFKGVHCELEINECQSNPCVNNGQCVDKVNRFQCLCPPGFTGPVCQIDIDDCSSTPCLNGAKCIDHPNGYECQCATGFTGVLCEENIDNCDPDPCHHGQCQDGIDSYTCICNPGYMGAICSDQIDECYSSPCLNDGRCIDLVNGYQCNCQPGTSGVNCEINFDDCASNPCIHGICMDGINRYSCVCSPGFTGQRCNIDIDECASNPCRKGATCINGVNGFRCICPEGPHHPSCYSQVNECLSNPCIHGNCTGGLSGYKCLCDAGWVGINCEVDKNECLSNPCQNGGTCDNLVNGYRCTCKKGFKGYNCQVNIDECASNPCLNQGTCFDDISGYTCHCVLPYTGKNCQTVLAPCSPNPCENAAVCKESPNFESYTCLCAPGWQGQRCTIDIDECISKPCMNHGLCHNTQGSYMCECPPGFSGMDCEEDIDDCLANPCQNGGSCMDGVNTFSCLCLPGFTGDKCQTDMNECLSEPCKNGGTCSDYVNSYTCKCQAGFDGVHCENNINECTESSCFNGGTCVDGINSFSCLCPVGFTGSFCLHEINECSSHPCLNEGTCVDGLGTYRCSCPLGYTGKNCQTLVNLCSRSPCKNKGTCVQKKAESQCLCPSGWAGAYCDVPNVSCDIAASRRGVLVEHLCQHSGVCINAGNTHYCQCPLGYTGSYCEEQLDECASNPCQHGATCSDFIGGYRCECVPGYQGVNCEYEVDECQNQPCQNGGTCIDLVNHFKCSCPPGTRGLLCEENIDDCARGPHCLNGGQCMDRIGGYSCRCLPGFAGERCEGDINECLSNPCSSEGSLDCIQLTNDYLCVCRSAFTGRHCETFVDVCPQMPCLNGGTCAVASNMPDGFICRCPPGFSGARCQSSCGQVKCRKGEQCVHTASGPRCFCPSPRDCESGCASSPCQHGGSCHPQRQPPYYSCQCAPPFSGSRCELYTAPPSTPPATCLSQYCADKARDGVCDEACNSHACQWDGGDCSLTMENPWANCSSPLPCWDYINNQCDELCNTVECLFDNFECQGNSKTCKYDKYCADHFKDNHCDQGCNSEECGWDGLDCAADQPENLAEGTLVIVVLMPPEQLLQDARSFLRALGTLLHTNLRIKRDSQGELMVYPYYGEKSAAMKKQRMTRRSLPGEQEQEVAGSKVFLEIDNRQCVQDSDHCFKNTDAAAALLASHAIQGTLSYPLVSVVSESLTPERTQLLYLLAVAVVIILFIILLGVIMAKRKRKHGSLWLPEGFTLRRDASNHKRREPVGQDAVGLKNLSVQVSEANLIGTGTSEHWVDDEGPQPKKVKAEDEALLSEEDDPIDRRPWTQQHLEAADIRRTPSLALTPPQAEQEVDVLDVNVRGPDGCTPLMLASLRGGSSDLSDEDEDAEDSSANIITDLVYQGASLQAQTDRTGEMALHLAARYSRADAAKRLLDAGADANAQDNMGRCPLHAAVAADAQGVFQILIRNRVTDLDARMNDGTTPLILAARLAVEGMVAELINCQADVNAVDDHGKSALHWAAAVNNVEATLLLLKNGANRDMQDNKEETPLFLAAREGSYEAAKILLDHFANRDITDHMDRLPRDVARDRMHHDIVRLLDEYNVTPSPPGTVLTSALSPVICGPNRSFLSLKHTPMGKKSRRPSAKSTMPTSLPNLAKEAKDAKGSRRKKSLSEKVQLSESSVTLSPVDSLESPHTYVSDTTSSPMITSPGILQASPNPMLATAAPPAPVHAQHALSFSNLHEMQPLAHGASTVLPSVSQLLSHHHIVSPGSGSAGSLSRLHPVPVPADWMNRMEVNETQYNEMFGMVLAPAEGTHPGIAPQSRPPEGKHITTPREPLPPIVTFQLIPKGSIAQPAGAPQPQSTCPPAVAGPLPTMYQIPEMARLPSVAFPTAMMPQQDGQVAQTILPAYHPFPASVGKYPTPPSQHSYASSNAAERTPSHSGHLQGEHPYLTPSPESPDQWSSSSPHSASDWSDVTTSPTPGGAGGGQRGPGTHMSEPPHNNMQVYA
Neurogenic locus notch homolog protein 3 (Homo sapiens), sequence (Q9UM47 whole entry, looked up): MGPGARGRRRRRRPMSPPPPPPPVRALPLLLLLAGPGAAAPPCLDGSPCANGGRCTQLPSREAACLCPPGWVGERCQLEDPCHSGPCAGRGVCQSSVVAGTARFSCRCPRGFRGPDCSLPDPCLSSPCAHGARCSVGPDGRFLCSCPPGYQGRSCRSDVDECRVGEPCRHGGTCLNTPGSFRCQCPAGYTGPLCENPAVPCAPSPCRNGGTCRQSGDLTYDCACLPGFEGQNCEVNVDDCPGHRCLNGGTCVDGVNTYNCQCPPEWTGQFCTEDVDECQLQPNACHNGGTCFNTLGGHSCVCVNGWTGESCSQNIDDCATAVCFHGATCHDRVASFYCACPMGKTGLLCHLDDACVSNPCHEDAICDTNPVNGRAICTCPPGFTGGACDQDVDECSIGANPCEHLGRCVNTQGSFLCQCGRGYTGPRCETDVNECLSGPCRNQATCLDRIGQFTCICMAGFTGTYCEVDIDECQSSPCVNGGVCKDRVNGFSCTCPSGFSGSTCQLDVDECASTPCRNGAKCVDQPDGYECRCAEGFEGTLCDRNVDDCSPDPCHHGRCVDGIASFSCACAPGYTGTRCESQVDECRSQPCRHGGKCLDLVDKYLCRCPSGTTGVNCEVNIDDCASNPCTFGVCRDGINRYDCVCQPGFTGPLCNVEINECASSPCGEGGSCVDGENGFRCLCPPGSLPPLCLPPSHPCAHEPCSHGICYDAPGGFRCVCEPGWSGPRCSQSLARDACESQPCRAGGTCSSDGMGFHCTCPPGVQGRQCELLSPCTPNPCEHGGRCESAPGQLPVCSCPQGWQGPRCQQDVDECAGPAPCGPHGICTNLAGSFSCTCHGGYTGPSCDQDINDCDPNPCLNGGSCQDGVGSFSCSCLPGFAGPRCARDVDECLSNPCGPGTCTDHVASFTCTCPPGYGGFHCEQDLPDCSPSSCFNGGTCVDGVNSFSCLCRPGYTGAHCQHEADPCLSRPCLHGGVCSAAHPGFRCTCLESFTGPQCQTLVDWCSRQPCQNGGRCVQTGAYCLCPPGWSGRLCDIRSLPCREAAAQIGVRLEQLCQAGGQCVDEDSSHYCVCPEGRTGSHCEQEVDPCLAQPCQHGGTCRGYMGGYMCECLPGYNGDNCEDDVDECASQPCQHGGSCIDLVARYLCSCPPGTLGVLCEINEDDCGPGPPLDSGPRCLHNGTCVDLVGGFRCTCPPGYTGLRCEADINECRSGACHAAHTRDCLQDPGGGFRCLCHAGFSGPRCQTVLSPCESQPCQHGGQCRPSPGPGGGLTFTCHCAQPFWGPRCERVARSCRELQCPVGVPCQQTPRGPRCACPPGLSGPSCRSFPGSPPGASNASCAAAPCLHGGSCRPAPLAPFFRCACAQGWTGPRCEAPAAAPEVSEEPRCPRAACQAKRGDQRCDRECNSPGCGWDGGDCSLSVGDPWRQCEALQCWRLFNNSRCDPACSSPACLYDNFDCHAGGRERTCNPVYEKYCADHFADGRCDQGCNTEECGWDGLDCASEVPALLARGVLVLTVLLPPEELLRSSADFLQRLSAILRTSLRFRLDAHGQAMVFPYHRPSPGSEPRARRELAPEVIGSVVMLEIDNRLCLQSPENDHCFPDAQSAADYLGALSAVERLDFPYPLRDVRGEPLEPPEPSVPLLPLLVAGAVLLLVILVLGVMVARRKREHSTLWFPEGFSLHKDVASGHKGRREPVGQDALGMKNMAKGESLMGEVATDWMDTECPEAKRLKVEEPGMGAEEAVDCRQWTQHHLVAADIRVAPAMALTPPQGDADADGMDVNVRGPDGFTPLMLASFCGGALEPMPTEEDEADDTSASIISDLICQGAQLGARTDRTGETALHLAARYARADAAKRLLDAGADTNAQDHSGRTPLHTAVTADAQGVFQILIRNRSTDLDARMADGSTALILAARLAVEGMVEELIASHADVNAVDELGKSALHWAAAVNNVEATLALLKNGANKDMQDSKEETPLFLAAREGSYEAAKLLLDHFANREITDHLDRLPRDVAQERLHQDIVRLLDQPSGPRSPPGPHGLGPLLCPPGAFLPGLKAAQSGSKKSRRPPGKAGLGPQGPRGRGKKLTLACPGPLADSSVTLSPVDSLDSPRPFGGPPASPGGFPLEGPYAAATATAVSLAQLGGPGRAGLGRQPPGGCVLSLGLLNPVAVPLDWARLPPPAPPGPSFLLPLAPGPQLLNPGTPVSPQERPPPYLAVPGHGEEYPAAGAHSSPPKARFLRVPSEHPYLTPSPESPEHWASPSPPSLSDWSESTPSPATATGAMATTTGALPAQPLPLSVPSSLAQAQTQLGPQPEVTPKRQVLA

Take `C=C(COC)/C(=C/C[C@@H](OC(=O)c1ccncc1)c1ccc(CO)o1)c1cc(C(=O)OC)ccc1OC`: the composite z-score is -0.496 in [1]; 0.699 in test [2]; -0.0451 in [3]; 0.833 in test [4]; 1.38 in [5]; 0.97 in test [6]. Also, the composite z-score was 1.26 in [7]; 0.458 in test [9]; -0.0994 in test [10]; 1.53 in test [11]; 2 in test [15]; -0.178 in test [17]. For the same molecule, the composite z-score in test [18] amounted to 1.68; in test [19], 1.07; in test [20] it was 0.0878. Moreover, the z-score was -1.38 (inactive) in [8]; 0.102 (inactive) in [12]; -0.262 (inactive) in test [13]; -0.127 (inactive) in [14]; 0.564 (inactive) in [16].

In the case of `C=C(CCCC)/C(=C/C[C@H](OC(C)=O)c1ccccc1OCCO)c1cc(C(=O)OC)ccc1OC`, the composite z-score in [1] was -0.198; in test [2] it was -0.268; in test [3], -0.134; in [4] it was 0.339; in test [5], -0.264; in [6], -0.35. The composite z-score in test [7] was 0.48; in test [9] it was -0.201; in test [10] it was -0.134; in test [11] it was -0.0836; in [15] it was 0.405; in test [17] it was -0.171. Moreover, the composite z-score in test [18] was -0.035; in [19] it was 0.212; in test [20] it was -0.126. The z-score is -0.214 (inactive) in [8]; 0.556 (inactive) in [12]; -0.886 (inactive) in [13]; -0.24 (inactive) in test [14]; 1.18 (inactive) in [16].

Regarding `COCCOC(=O)N1C(=O)[C@@]2(c3cc(C#CCNC(N)=O)ccc31)[C@H](C(=O)Nc1nc3ccccc3s1)[C@H]1C(=O)O[C@H](c3ccccc3)[C@H](c3ccccc3)N1[C@@H]2c1ccc(OCCO)cc1`, the composite z-score in test [1] amounted to 1.02; in [2], 0.103; in test [3] it was 0.0346; in [4] it was 1.05; in [5], 0.486; in test [6], 0.357. The composite z-score in test [7] is 0.331; in [9], 0.84; in test [10], -0.226; in [11], 1.55; in [15] it was 1.61; in test [17], 0.711. Further, the composite z-score is 0.88 in test [18], 1.06 in [19] and -0.0354 in test [20]. Besides, the z-score was 6.33 (inactive) in test [8]; 1.18 (inactive) in test [12]; 0.409 (inactive) in test [13]; 2.79 (inactive) in [14]; -0.333 (inactive) in test [16].

On to `C=C(C)[C@@H]1CC=C(C(O)C2C=CC3C(=O)N(C)C(=O)C3N2Nc2ccccc2)CC1` (stereo not given in full), for which the composite z-score in test [1] is 0.301; in test [2], 0.122; in test [3] it was -0.0216; in [4] it was 0.394; in test [5], 1.27; in [6], 0.624. For the same molecule, the composite z-score in [7] is 0.928; in [9], 0.577; in [10], 0.176; in test [11], 1.12; in test [15] it was 1.16; in [17], 0.118. Also, the composite z-score in [18] came out at 0.728; in test [19], 1.08; in test [20], 0.0044. Further, the z-score in test [8] was 0.283 (inactive); in test [12] it was 0.821 (inactive); in [13], -0.329 (inactive); in test [14], 1.92 (inactive); in test [16], -1.03 (inactive).

On to `COCCOC(=O)N1C(=O)[C@@]2(c3cc(C#CC4(O)CCCCCC4)ccc31)[C@H](c1ccc(OCCO)cc1)N1[C@H](c3ccccc3)[C@H](c3ccccc3)OC(=O)[C@H]1[C@@H]2C(=O)N1CCN(c2ncccn2)CC1`, for which the composite z-score in test [1] was -0.407; in [2] it was 0.485; in test [3], -0.0242; in [4], 0.612; in test [5], 1.03; in [6] it was 1.09. Also, the composite z-score in test [7] is 0.966; in test [9] it was 0.557; in test [10] it was -0.0645; in test [11] it was 1.56; in test [15] it was 2.69; in [17], -0.136. Besides, the composite z-score in [18] was 1.67; in [19], 1.08; in [20] it was -0.108. The z-score is -0.254 (inactive) in test [8]; 2.64 (inactive) in test [12]; 2.26 (inactive) in [13]; 6.24 (inactive) in [14]; 0.0846 (inactive) in [16].
